# Data as given in the supplement of paper PMC12636033.
# ± gives the standard deviation of the averaged measurements. The full ranking holds about 33,000 sequences; the median of “E-score (rank enrichment, -0.5 to 0.5)” is about -0.0028, and the highest 2% start at about 0.23. Only a selection was taken, and the highest values are over-represented in it overall.
# System: 2Sb-muMax20 (muMax20 with two 1,3-bis(methyl)benzene Cys staples, A13C/A17C and Q88C/A92C, C-terminal Lys)
# Assay: PBM 8-mer E-score (E-score (rank enrichment, -0.5 to 0.5)); higher = stronger preferential binding
# Protocol: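 Protein binding microarray (universal PBM chip covering all 10-mers in fixed probe flanks) with chemically synthesized human Max(13-93) bHLH-LZ analogs (not full-length Max) bearing noncanonical residues (hArg, Tha, Aib, Nle at 65) and aromatic Cys staples. Read-out per 8-mer (and its reverse complement): E-score (rank-based enrichment, -0.5 to 0.5) and Z-score of median probe intensity.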
row,Sequence,PBM 8-mer E-score
1,GCCAAATA,0.136 ± 0.0084
2,CAGTATGA,0.103 ± 0.036
3,GTTGGGGA,0.166 ± 0.092
4,ATAAGGTA,0.132 ± 0.044
5,AACCCATG,0.106 ± 0.067
6,AATATCCG,-0.0514 ± 0.051
7,GTATATTA,0.188 ± 0.012
8,ACCCTCCA,0.0708 ± 0.031
9,ACCGGGTA,-0.1338 ± 0.00064
10,CGTGGGAC,0.0245 ± 0.068
11,ACAGAAAA,0.083 ± 0.044
12,AGGAAACA,0.0889 ± 0.046
13,ATTCTTTG,0.0288 ± 0.029
14,GCTGCGCA,-0.147 ± 0.022
15,CTAATCAC,0.14 ± 0.0037
16,AGACTAGG,-0.0528 ± 0.031
17,ATGTGATA,0.137 ± 0.099
18,AATTGATG,0.196 ± 0.013
19,TCCGTCGA,-0.0858 ± 0.034
20,CTGGGGAA,-0.106 ± 0.0058
21,GCCACAAA,0.0853 ± 0.099
22,ACAACAAC,0.0959 ± 0.0063
23,AAGTGGGA,0.281 ± 0.018
24,AAATCTGG,-0.19725 ± 4.2e-05
25,GTACCCCA,0.195 ± 0.023

row,Sequence,PBM 8-mer E-score
1,GATACAAA,0.0261 ± 0.058
2,CGATGGTA,-0.0858 ± 0.023
3,AAGCAATT,0.187 ± 0.017
4,CACCCATG,-0.0354 ± 0.1
5,ATATCTTC,0.249 ± 0.029
6,ACAGAAAC,0.126 ± 0.0055
7,GCGACATA,-0.0543 ± 0.01
8,AGTGGTAT,0.0204 ± 0.062
9,GATCTTGA,0.246 ± 0.03
10,CGCCTCAA,0.0117 ± 0.0089
11,TCAATTGA,0.1 ± 0.058
12,AACGACAT,0.126 ± 0.076
13,GTACCCAA,0.153 ± 0.0022
14,CACCTATA,0.232 ± 0.056
15,TATCAAGA,0.188 ± 0.043
16,ATATTAAC,0.22 ± 0.076
17,CGTCCGAA,-0.121 ± 0.017
18,CACCCCAG,0.262 ± 0.015
19,AAGCAACT,0.00018 ± 0.012
20,TATGATAA,0.0883 ± 0.068
21,GCCCGCCC,0.108 ± 0.057
22,ATAAATTG,0.165 ± 0.082
23,AATTTCGT,0.0796 ± 0.033
24,CGTTGCTC,-0.0317 ± 0.009
25,GACGTGTA,-0.0568 ± 0.059

row,Sequence,PBM 8-mer E-score
1,AGGGGGTG,-0.116 ± 0.099
2,CTCGTGCA,0.0182 ± 0.011
3,CTGCAATA,0.0131 ± 0.065
4,ATATATCC,0.24 ± 0.015
5,CGTGGGGA,0.0752 ± 0.016
6,TCCCCCAA,-0.179 ± 0.0084
7,CTATTTTA,0.193 ± 0.048
8,AGTATAAG,0.272 ± 0.011
9,AGCACGTC,-0.156 ± 0.042
10,GTAGGGTA,0.266 ± 0.013
11,GAGACCCA,-0.107 ± 0.056
12,ATAACTTA,0.0822 ± 0.028
13,ACAAAATC,0.0704 ± 0.00074
14,ATGGGGAC,0.108 ± 0.083
15,GATAGATA,-0.0327 ± 0.03
16,ACGTGCAC,0.281 ± 0.028
17,ACTACTAT,0.173 ± 0.036
18,AACGTGTA,0.0661 ± 0.014
19,AATACAAA,0.293 ± 0.0033
20,GACATGTA,0.147 ± 0.021
21,ATAATGTC,0.238 ± 0.021
22,ACTTGCGG,-0.169 ± 0.047
23,CCTATATC,0.0672 ± 0.019
24,GAAGGGGA,-0.0692 ± 0.0026
25,ATGCATTC,0.248 ± 0.054

row,Sequence,PBM 8-mer E-score
1,ATGTAACG,0.0488 ± 0.0084
2,AGGGTCTC,-0.0134 ± 0.094
3,CGCTGTAA,-0.00707 ± 0.013
4,ACTAAAGT,0.0154 ± 0.055
5,CCTACTAG,0.0815 ± 0.034
6,CACATGCG,0.124 ± 0.051
7,CACACGTG,0.338 ± 0.022
8,ACACCTAT,0.0344 ± 0.0022
9,ATAGTAAA,0.233 ± 0.068
10,ATATCCTA,0.0634 ± 0.0093
11,CATAAGTA,0.163 ± 0.049
12,CAGATGGG,-0.06 ± 0.043
13,TCCCCTCA,0.247 ± 0.0079
14,CACACAAA,0.167 ± 0.033
15,AGTTGTAG,0.0711 ± 0.018
16,CAATAACG,0.105 ± 0.029
17,ATATCCCG,0.0587 ± 0.04
18,AGCTGCCT,-0.1104 ± 0.00073
19,CGAACAAG,-0.08043 ± 0.00071
20,CATGTTGA,0.257 ± 0.02
21,CCCACCCC,0.307 ± 0.058
22,ATAGATAA,0.185 ± 0.09
23,CCATTTTA,0.0822 ± 0.0077
24,AATAATGG,0.138 ± 0.0076
25,CCTTACTA,0.0233 ± 0.037

row,Sequence,PBM 8-mer E-score
1,AACCCCCA,-0.318 ± 0.021
2,CCTGTTTA,0.137 ± 0.0084
3,ACAACCCC,0.237 ± 0.088
4,AATGCATG,0.26 ± 0.017
5,ATTCAGAG,-0.21 ± 0.046
6,CGGCCCCG,-0.0779 ± 0.064
7,CGAACATC,0.0524 ± 0.0016
8,ACACATGA,-0.0128 ± 0.068
9,CCATGTTA,0.111 ± 0.079
10,CCTGCGAA,-0.0794 ± 0.0094
11,CTTCCCGC,0.0401 ± 0.037
12,ACAATCGG,-0.076 ± 0.075
13,CTCCACTA,0.0307 ± 0.041
14,CCCACTTA,0.2675 ± 0.00044
15,ACGGGGTG,0.118 ± 0.023
16,AAAGGGCT,0.0103 ± 0.021
17,AGTAGGGG,0.306 ± 0.0088
18,CCGGTGGA,-0.167 ± 0.015
19,CCCCCCAC,-0.238 ± 0.085
20,AATTTCCC,0.301 ± 0.032
21,ATATATTA,0.241 ± 0.036
22,AATTTGGT,0.0829 ± 0.018
23,AAAGTTAT,0.0271 ± 0.025
24,AGACGTAA,0.0336 ± 0.059
25,CAGACACG,-0.0916 ± 0.036

row,Sequence,PBM 8-mer E-score
1,GCCAGTGA,0.0103 ± 0.058
2,CAAACAAA,0.0981 ± 0.0047
3,ACTGTATA,0.236 ± 0.042
4,AGCTTCTG,-0.127 ± 0.071
5,AAAATATA,0.178 ± 0.027
6,CCCCACCG,0.11 ± 0.1
7,CGCTGTTC,-0.0947 ± 0.036
8,CATATATG,0.305 ± 0.007
9,GTATTGAA,0.0851 ± 0.057
10,AAATAGAG,0.114 ± 0.056
11,ATATGGGG,0.255 ± 0.0087
12,GAGTCGGA,-0.0932 ± 0.037
13,AAACGAAT,0.0979 ± 0.067
14,GTTAATGA,0.148 ± 0.06
15,AAAAATAA,0.0834 ± 0.061
16,AAAGTTTA,0.249 ± 0.022
17,CGAATGTA,0.241 ± 0.011
18,ACGAAGGC,-0.148 ± 0.011
19,ATAAAGCG,0.0637 ± 0.015
20,CCATGTGA,0.109 ± 0.036
21,ATCTGTCA,0.236 ± 0.0051
22,ATTTTACC,0.147 ± 0.025
23,CAACCCCC,-0.167 ± 0.046
24,CCGCCTCG,-0.04 ± 0.07
25,CTATATTA,0.153 ± 0.015

row,Sequence,PBM 8-mer E-score
1,AATTAGCC,-0.107 ± 0.095
2,AATAGGGA,0.23 ± 0.0053
3,ACGGACAA,0.0365 ± 0.0016
4,AATAGCAA,0.106 ± 0.11
5,ACATCCTC,0.028 ± 0.067
6,AGAAATGA,-0.0864 ± 0.0095
7,AGACACAA,0.00927 ± 0.0092
8,ATTGATTA,0.0825 ± 0.032
9,ACCCCTAT,0.252 ± 0.081
10,CAGCGCGA,-0.0207 ± 0.052
11,AGATTTTG,0.0113 ± 0.012
12,AATTGTAC,0.2375 ± 0.0016
13,ACGACGAC,-0.124 ± 0.0076
14,AGCGAATC,0.0438 ± 0.019
15,GACTGAGC,-0.267 ± 0.057
16,GACGTGGA,0.0221 ± 0.026
17,GGAATGCA,0.038 ± 0.021
18,CCTACACG,-0.0783 ± 0.048
19,AACAGATA,-0.0213 ± 0.017
20,AGCGCTCA,-0.0925 ± 0.0074
21,CTAAATTA,0.0224 ± 0.0043
22,TGCCCAAA,-0.17 ± 0.028
